In PubChem BioAssay AID1159580 (chemical genetic matrix, 2015):
Several values for one entry are separate records, joined by “and”; a condition that tells them apart may be missing. Identical values can stand only once. Out of some 5,500 compounds screened, about 2,000 (36%) were called active. Another 18% or so got no clear call; they are omitted. No stated cut-off is given here; in the data, active means normalized growth mostly below about 0.91 (no sharp cut-off); inconclusive means no clear call, values can overlap the other calls; inactive means mostly above about 0.92. This is one part of the list.

Experiment: chemical genetic growth profiling, strain panel (AID 1159580);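 further: tested at 20 µM; growth read once vehicle control cultures reached saturation at 30 °C; 1 = growth at the plate median or of vehicle wells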
Settings: S. cerevisiae deletion strains, growth OD

Measured: normalized growth

CC(=O)Oc1cccc(O)c1
inactive: locus YAL021C, strain ccr4, stronger effect = lower value 1 | locus YAL026C, strain drs2, stronger effect = lower value 1.04 | locus YAL030W, strain snc1, stronger effect = lower value 1.01 | locus YBL061C, strain skt5, stronger effect = lower value 1.02 | locus YBR009C, strain hhf1, stronger effect = lower value 1.01 | locus YBR021W, strain FUR4, stronger effect = lower value 0.973 | locus YBR023C, strain chs3, stronger effect = lower value 1.03 | locus YBR171W, strain sec66, stronger effect = lower value 1.03 | locus YBR229C, strain ROT2, stronger effect = lower value 1 | locus YBR231C, strain swc5, stronger effect = lower value 1.03 | locus YBR279W, strain paf1, stronger effect = lower value 1.02 | locus YCL011C, strain gbp2, stronger effect = lower value 1.02 | locus YCL016C, strain dcc1, stronger effect = lower value 1.01 | locus YCL029C, strain bik1, stronger effect = lower value 1.01 | locus YCL069W, strain vba3, stronger effect = lower value 1.03 | locus YCR088W, strain abp1, stronger effect = lower value 1.02 | locus YDL005C, strain med2, stronger effect = lower value 1.03 | locus YDL035C, strain GPR1, stronger effect = lower value 1.01 | locus YDL040C, strain nat1, stronger effect = lower value 1.02 | locus YDL074C, strain BRE1, stronger effect = lower value 0.996 | locus YDL101C, strain DUN1, stronger effect = lower value 1.01 | locus YDL134C, strain PPH21, stronger effect = lower value 1.01 | locus YDL185W, strain tfp1, stronger effect = lower value 1.03 | locus YDL192W, strain arf1, stronger effect = lower value 1.02 | locus YDR001C, strain nth1, stronger effect = lower value 1.02 | locus YDR069C, strain doa4, stronger effect = lower value 1.03 | locus YDR101C, strain arx1, stronger effect = lower value 0.996 | locus YDR137W, strain rgp1, stronger effect = lower value 1.05 | locus YDR159W, strain sac3, stronger effect = lower value 1.05 | locus YDR162C, strain NBP2, stronger effect = lower value 1.02 | locus YDR195W, strain ref2 1.03 | locus YDR297W, strain sur2, stronger effect = lower value 1.04 | locus YDR318W, strain mcm21, stronger effect = lower value 1.01 | locus YDR334W, strain swr1, stronger effect = lower value 1.01 | locus YDR335W, strain msn5, stronger effect = lower value 1.01 | locus YDR388W, stronger effect = lower value 1.02 | locus YDR392W, strain spt3, stronger effect = lower value 1.01 | locus YDR502C, strain sam2, stronger effect = lower value 1.03 | locus YEL003W, strain gim4, stronger effect = lower value 1.02 | locus YEL037C, strain rad23, stronger effect = lower value 1.02 | locus YEL061C, strain CIN8 (second series), stronger effect = lower value 1.02 | locus YEL061C, strain CIN8, stronger effect = lower value 1.01 | locus YER015W, strain faa2, stronger effect = lower value 1.02 | locus YER110C, stronger effect = lower value 1.03 | locus YER111C, strain swi4, stronger effect = lower value 1.02 | locus YER155C, strain BEM2 (second series), stronger effect = lower value 1.02 | locus YER155C, strain BEM2, stronger effect = lower value 0.996 | locus YER167W, strain BCK2, stronger effect = lower value 1 | locus YFR010W, strain ubp6, stronger effect = lower value 1.04 | locus YGL078C, strain dbp3, stronger effect = lower value 1.02 | locus YGL086W, strain mad1, stronger effect = lower value 0.999 | locus YGL167C, strain pmr1, stronger effect = lower value 1.02 | locus YGL173C, strain kem1, stronger effect = lower value 1.04 | locus YGL227W, strain vid30, stronger effect = lower value 1.02 | locus YGL240W, strain doc1, stronger effect = lower value 1.02 | locus YGL248W, strain PDE1, stronger effect = lower value 1.01 | locus YGL253W, strain hxk2, stronger effect = lower value 1.02 | locus YGR078C, strain PAC10, stronger effect = lower value 1 | locus YGR135W, strain pre9, stronger effect = lower value 1.03 | locus YGR229C, strain SMI1, stronger effect = lower value 1 | locus YGR252W, strain gcn5, stronger effect = lower value 1.06 | locus YHR013C, strain ard1, stronger effect = lower value 1.02 | locus YHR027C, strain rpn1, stronger effect = lower value 1.02 | locus YHR030C, strain SLT2, stronger effect = lower value 1.01 and 0.949 | locus YHR079C, strain IRE1 (second series), stronger effect = lower value 1.01 | locus YHR079C, strain IRE1, stronger effect = lower value 0.967 | locus YHR094C, strain hxt1, stronger effect = lower value 1.01 | locus YHR129C, strain ARP1, stronger effect = lower value 1.01 | locus YHR142W, strain chs7, stronger effect = lower value 1.03 | locus YHR200W, strain rpn10, stronger effect = lower value 1.02 | locus YIL066C, strain RNR3, stronger effect = lower value 1 | locus YIL073C, strain SPO22, stronger effect = lower value 1.04 | locus YIL125W, strain kgd1, stronger effect = lower value 1.01 | locus YIR030C, strain dcg1, stronger effect = lower value 1.01 | locus YJL092W, strain hpr5, stronger effect = lower value 1.02 | locus YJL095W, strain BCK1 (second series), stronger effect = lower value 1.02 | locus YJL095W, strain BCK1, stronger effect = lower value 1.01 and 0.974 | locus YJL115W, strain asf1, stronger effect = lower value 1.01 | locus YJL129C, strain trk1, stronger effect = lower value 1.04 | locus YJL134W, strain LCB3, stronger effect = lower value 1.01 | locus YJL154C, strain vps35, stronger effect = lower value 1.02 | locus YJL164C, strain tpk1, stronger effect = lower value 1.01 | locus YJL166W, strain qcr8, stronger effect = lower value 1.03 | locus YJL168C, strain set2, stronger effect = lower value 1.02 | locus YJL187C, strain SWE1 (second series), stronger effect = lower value 1.01 | locus YJL187C, strain SWE1, stronger effect = lower value 1.02 | locus YJR043C, strain POL32, stronger effect = lower value 0.999 | locus YJR066W, strain TOR1, stronger effect = lower value 0.96
